Experimental data reported in PubChem BioAssay (Tox21).
Inconclusive results are not listed. A number with no mark means an inactive call. Active and inactive are the calls of the source. Calls come from the whole dose curve.

Target: Beta-2 adrenergic receptor (Homo sapiens) (UniProt P07550)
Test: Adrenergic beta2 receptor (ADRB2) small molecule agonists, cell-based qHTS assay (AID 1963593);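 note: CHO cells stably overexpressing human ADRB2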
Conditions: CHO-ADRB2 cells, cAMP HTRF, 30 min; series mostly up to 92.4 µM; activation: at the top concentration
Method in brief: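 CHO cells stably over-expressing ADRB2 were plated overnight at 37C, then dosed with compounds plus a stimulation mix containing 100uM IBMX and 25uM Ro-20-1724 for 0.5hr at room temperature. cAMP was measured by HTRF competition, 1hr.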
% is set by controls: 0 for no effect and ±100 for the full control effect.

Sequence of Beta-2 adrenergic receptor (Homo sapiens) (P07550 whole entry, looked up): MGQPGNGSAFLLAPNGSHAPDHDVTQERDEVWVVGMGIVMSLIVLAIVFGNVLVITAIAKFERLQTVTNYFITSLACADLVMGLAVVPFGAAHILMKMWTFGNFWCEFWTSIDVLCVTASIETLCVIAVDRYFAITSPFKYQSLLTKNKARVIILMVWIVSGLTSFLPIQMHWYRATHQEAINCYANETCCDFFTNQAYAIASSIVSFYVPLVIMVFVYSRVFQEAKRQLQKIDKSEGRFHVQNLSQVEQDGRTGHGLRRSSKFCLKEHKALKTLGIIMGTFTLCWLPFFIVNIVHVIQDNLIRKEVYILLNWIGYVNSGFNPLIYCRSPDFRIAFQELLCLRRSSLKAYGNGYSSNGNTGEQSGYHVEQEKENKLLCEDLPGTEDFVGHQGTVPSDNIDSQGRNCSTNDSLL

| Compound | activation |
| --- | --- |
| CC1CCC(CO)CC1 (configuration not stated) | 2.04% |
| Cc1c[nH]c(=S)[nH]c1=O | -4.5% |
| CC(=O)OC1C2(C)CCC(C2)C1(C)C (configuration not stated) | -8.65% |
| O=C(O)c1ccc(S(=O)(=O)O)cc1C(=O)O | 1.03% |
| O=C1CCCCCCCCCCCC(=O)OCCO1 | 0.871% |
| SC1CCCC1 | -18% |
| N#CCCN(CCO)CCO | 2.49% |
| CC(C)O.CC(C)O.CCOC(=O)/C=C(\C)O.CCOC(=O)/C=C(\C)O.[Ti] | 9.03% |
| CC1=C(O)C(=O)CO1 | -27.8% |
| O=C(OCC(COC(=O)c1cccnc1)(COC(=O)c1cccnc1)COC(=O)c1cccnc1)c1cccnc1 | -4.54% [at 42.5 µM] |
| NC(=O)N(O)[C@@H]1COc2cc(OCc3ccccc3)ccc21 | 0.592% |
| CN1C(CSCC(F)(F)F)Nc2cc(Cl)c(S(N)(=O)=O)cc2S1(=O)=O (configuration not stated) | 5.53% [at 42.5 µM] |
| Nc1ccc2cc(S(=O)(=O)O)cc(O)c2c1N=Nc1ccccc1C(F)(F)F | -27.7% |
| CC[C@H](C)C(=O)O[C@H]1C[C@H](O)C=C2C=C[C@H](C)[C@H](CC[C@@H](O)C[C@@H](O)CC(=O)O)[C@H]21 | -43% |
| CCCCOCCOCCOCc1cc2c(cc1CCC)OCO2 | -29.5% [at 42.5 µM] |
| C/C=C/C=N/NC(=O)c1ccncc1 | -37.6% [at 42.5 µM] |
| C[C@@H]1C[C@H]2[C@@H]3C[C@H](F)C4=CC(=O)C=C[C@]4(C)[C@@]3(F)[C@@H](O)C[C@]2(C)[C@@]1(O)C(=O)CO | 7.69% [at 42.5 µM] |

Target: D(2) dopamine receptor (Homo sapiens) (UniProt P14416)
Sequence (P14416 whole entry, looked up): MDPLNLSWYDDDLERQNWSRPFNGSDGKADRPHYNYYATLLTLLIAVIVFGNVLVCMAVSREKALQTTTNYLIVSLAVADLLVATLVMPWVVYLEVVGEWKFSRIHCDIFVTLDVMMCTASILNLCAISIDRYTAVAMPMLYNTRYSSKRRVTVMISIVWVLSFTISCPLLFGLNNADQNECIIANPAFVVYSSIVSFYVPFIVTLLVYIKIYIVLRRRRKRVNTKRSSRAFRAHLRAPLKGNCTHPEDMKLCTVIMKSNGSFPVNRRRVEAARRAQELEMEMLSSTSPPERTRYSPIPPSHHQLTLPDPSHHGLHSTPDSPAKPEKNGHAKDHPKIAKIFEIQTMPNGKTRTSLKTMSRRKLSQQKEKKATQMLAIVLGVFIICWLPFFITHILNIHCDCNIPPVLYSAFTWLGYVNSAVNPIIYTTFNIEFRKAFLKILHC
Test: Dopamine D2 receptor (DRD2) small molecule agonists, cell-based qHTS assay (AID 1963594); note: nearly all actives have a fitted effect of over 35% in size; note: potency is the fitted concentration of half-maximal effect
Conditions: HEK293-DRD2 cAMP HTRF, agonist mode, 30 min; series mostly up to 92.4 µM; activation: at the top concentration
Method in brief: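 HEK293 cells stably expressing human DRD2, pre-treated with PDE inhibitor Ro20-1724 (0.1 mM final) and compound 10 min at room temperature, then stimulated with NKH477 (200nM […]) for 30 min. cAMP read by HTRF (665/620 nm).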

| Compound | activation | Potency |
| --- | --- | --- |
| CC1CCC(CO)CC1 (configuration not stated) | 1.94% |  |
| Cc1c[nH]c(=S)[nH]c1=O | 1.68% |  |
| CC(=O)OC1C2(C)CCC(C2)C1(C)C (configuration not stated) | 0.79% |  |
| COP(=O)(OC)OC(c1ccc(Cl)cc1)P(=O)(OC)OC (configuration not stated) | 5.88% [at 42.5 µM] |  |
| CCC(Cl)CC(Cl)C(Cl)C(Cl)C(Cl)C(C)Cl (configuration not stated) | -1.17% [at 19 µM] |  |
| O=C(O)c1ccc(S(=O)(=O)O)cc1C(=O)O | -0.452% |  |
| CCCOC(=O)CCCCC(=O)OCCC | -7.14% |  |
| O=C1CCCCCCCCCCCC(=O)OCCO1 | -6.72% |  |
| CCCCCCCCCCl | 1.84% |  |
| CC(C)CCCCCCOC(=O)C1CCCCC1C(=O)OCCCCCCC(C)C (configuration not stated) | -7.7% |  |
| O=S(=O)(O)c1cc(O)c2ccc(Nc3ccccc3)cc2c1 | 17.4% |  |
| SC1CCCC1 | 7.89% |  |
| N#CCCN(CCO)CCO | -0.043% |  |
| CC(C)O.CC(C)O.CCOC(=O)/C=C(\C)O.CCOC(=O)/C=C(\C)O.[Ti] | 10.3% |  |
| Cn1cc(C(=O)[C@@H]2CCc3nc[nH]c3C2)c2ccccc21 | -18.3% [at 42.5 µM] |  |
| Cc1ccc2ccc3cccc4ccc1c2c34 | 0.233% |  |
| O=C(OCC(COC(=O)c1cccnc1)(COC(=O)c1cccnc1)COC(=O)c1cccnc1)c1cccnc1 | -6.64% [at 42.5 µM] |  |
| CN1C(CSCC(F)(F)F)Nc2cc(Cl)c(S(N)(=O)=O)cc2S1(=O)=O (configuration not stated) | 0.874% [at 42.5 µM] |  |

| Compound | activation | Potency |
| --- | --- | --- |
| Nc1ccc2cc(S(=O)(=O)O)cc(O)c2c1N=Nc1ccccc1C(F)(F)F | 2.28% |  |
| CC[C@H](C)C(=O)O[C@H]1C[C@H](O)C=C2C=C[C@H](C)[C@H](CC[C@@H](O)C[C@@H](O)CC(=O)O)[C@H]21 |  | 61.1 µM (active) |
| CCCCOCCOCCOCc1cc2c(cc1CCC)OCO2 |  | inactive |
| CCCC(=O)O[C@]1(C(=O)COC(=O)CC)CC[C@H]2[C@@H]3CCC4=CC(=O)CC[C@]4(C)[C@H]3[C@@H](O)C[C@@]21C | 3.82% [at 19 µM] |  |
| CCN1C=CN(C)C1C (configuration not stated) | 1.71% |  |
| CC1CCC(=O)C1=O (configuration not stated) | 8.34% |  |
| COc1ccc(CCN(C)CCCN2CCc3cc(OC)c(OC)cc3CC2=O)cc1OC | 3.59% [at 42.5 µM] |  |
| OCCC1CCCCN1 (configuration not stated) | -14.1% |  |
| C=C(C)C(=O)OCCOc1ccccc1 | 2.11% |  |
| OCCCCCCCCCCCCBr | -3.15% |  |
| COc1ccc2cc1Oc1ccc(cc1)C[C@H]1c3c(cc4c(c3Oc3cc5c(cc3OC)CCN(C)[C@@H]5C2)OCO4)CCN1C | -10.5% [at 42.5 µM] |  |
| Cc1cc(O)c2c(O)c3c(O)cccc3cc2c1 | 18.8% [at 42.5 µM] |  |
| Cc1ncc([N+](=O)[O-])n1CC(O)CCl (configuration not stated) | 13.5% [at 42.5 µM] |  |
| Cc1c(N)cccc1N | 0.455% |  |
| Oc1cccc(Nc2ccccc2)c1 | 3.2% |  |
| NNC(=O)OCc1ccccc1 | -6.68% |  |
| C[C@@H]1C[C@H]2[C@@H]3C[C@H](F)C4=CC(=O)C=C[C@]4(C)[C@@]3(F)[C@@H](O)C[C@]2(C)[C@@]1(O)C(=O)CO | 5.97% [at 42.5 µM] |  |
